The list is not random: actives were taken first. Their share in the collection is about 3.8%.
PrP 5UTR inh: suppresses PrP 5' UTR mRNA reporter expression; cell-based PrP 5' UTR mRNA reporter, plate reader; inhibition, % (concentration not given with the values); 340,000 tested, 0.35% active; AID 488862; in the data active means inhibition above about 52%; further: 0 = median of the neutral control wells
GDH-TPI counter-1: GDH-TPI coupled enzyme inhibition counter-screen | GDH-TPI coupled enzyme counterscreen, NADH absorbance | inhibition, % at 4.8 µM | 360,000 tested, 1.2% active | AID 588335; in the data active means inhibition above about 30%;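 further: 0% = DMSO wells and 100% = wells lacking the enzyme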
Mtb hypoxia rep: inhibitors of hypoxia-regulated fluorescent reporter in Mycobacterium tuberculosis. M. tuberculosis hypoxia-regulated fluorescent reporter, fluorescence. fluorescence inhibition, % (no concentration beside the values). 300,000 tested, 0.1% active. AID 1159583; in the data active means fluorescence inhibition mostly above about 23%, no sharp cut-off; inactive means mostly below about 17%
Y pestis TopoI: blocks Yersinia pestis topoisomerase I activity; Y. pestis Topo-I cleavage product accumulation, plate reader; 360,000 tested, 0.064% active; activity, % at 10 µM; in the data active means activity above about 50%, passing the limit was not always enough
PrPC surface inh: cell surface PrPC inhibition, primary TR-FRET screen; TR-FRET read-out; P04156; AID 720596; inhibition, % at 13.8 µM; 370,000 tested, 0.43% active; in the data active means inhibition above about 24%; further: 0% = median of the test wells and 100% = reference compound wells
Mtb FBA inh: Mtb fructose-bisphosphate aldolase inhibition; P9WQA3; purified M. tuberculosis FBA, fluorescence read-out; inhibition, % at 1 µM; 360,000 tested, 2.3% active; AID 588726;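 further: 0% = vehicle and 100% = reference inhibitor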
Target sequence (P9WQA3 whole entry, looked up): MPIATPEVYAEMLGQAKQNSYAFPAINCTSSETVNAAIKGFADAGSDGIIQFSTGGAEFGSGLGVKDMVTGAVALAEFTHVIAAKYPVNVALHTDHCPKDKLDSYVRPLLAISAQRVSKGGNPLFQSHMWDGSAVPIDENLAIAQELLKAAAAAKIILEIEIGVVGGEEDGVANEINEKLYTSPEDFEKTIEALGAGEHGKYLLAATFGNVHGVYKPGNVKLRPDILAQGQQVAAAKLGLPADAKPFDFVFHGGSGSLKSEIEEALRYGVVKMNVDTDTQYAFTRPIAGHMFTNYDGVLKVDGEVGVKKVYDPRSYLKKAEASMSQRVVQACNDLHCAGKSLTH
Mtb FBA inh conf: Mtb FBA inhibition, confirmed | shares compounds with Mtb FBA inh | purified M. tuberculosis FBA, fluorescence read-out | inhibition, % at 1 µM | 5,600 tested, 78% active | AID 651616;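 further: 0% = vehicle wells and 100% = reference inhibitor wells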
GDH-TPI counter-2: GDH-TPI inhibition counter-screen for FBA inhibitors; shares compounds with Mtb FBA inh; GDH-TPI coupled enzyme counterscreen, fluorescence; inhibition, % at 1 µM; 5,600 tested, 81% active; AID 652141; in the data active means inhibition above about 10%
GDH-TPI dose: inhibits GDH-TPI coupling enzymes in dose response | shares compounds with Mtb FBA inh | GDH-TPI coupled enzyme assay, fluorescence, artifact counterscreen | IC50, µM | 170 tested, 79% active | AID 652145; call rule not given here
Numbers without * were called inactive; ? = inconclusive; nt = no result given; + = active, no number. Unless noted, no stated cut-off is given here; in the data, active means inhibition above about 27%; inactive means the rest.

SMILES | PrP 5UTR inh | GDH-TPI counter-1 | Mtb hypoxia rep | Y pestis TopoI | PrPC surface inh | Mtb FBA inh | Mtb FBA inh conf | GDH-TPI counter-2 | others
CC1CCCN(Cc2c(O)ccc3c(=O)c(-c4nc5ccccc5s4)c(N)oc23)C1 (stereo unspecified) | -12.1 | 38.7* | -4.0 | 4.2 | 2.7 | 32.7* | 136.1* | 83.9*
CC(=NNc1ccc([N+](=O)[O-])cc1)c1cc2ccccc2o1 | nt | nt | 8.8 | nt | nt | nt | nt | nt
CNC(=S)N/N=C/c1ccc(-c2ccc(C(=O)O)cc2)o1 | 9.2 | 53.1* | nt | -6.5 | -7.0 | 40.7* | + | +
COc1ccc(NC(=O)C(=O)NN=Cc2cccnc2)c(OC)c1 | nt | nt | 16.4 | nt | nt | nt | nt | nt
CC(C)c1ccc(CNc2ccc([N+](=O)[O-])cn2)cc1 | -26.8 | 15.5 | -20.4 | ? | -4.5 | -6.2 | nt | nt
CCN1C(=NCc2ccco2)NC(c2cccc(C(F)(F)F)c2)C(C(=O)OC)=C1C (stereo unspecified) | nt | nt | -1.9 | nt | nt | nt | nt | nt
N#Cc1c(N=CN2CCCC2)oc(-c2ccccc2)c1-c1ccccc1 | nt | nt | 14.1 | nt | nt | nt | nt | nt
CNC(=O)C(C#N)(Cc1cc(C(C)=O)ccc1OC)Cc1cc(C(C)=O)ccc1OC | -0.3 | 3.9 | 10.2 | 9.1 | -6.8 | 36.8* | 1.4 | -4.5
CCCOc1cccc(-c2cc(C(=O)NN=Cc3ccccn3)c3ccccc3n2)c1 | nt | nt | -7.1 | nt | nt | nt | nt | nt
Cc1ccc2nc(-c3cccc(S(=O)(=O)N(C)C)c3)cn2c1 | -30.2 | 4.4 | 10.7 | 3.9 | 12.2 | 4.6 | nt | nt
CCCCNc1c(-c2cccc(-c3ccc(OC)cc3)c2)nc2cc(C)ccn12 | -9.6 | 10.0 | 10.8 | 24.2 | 17.7 | 29.0* | 65.8* | 57.5*
CCCCc1cc(=O)oc2cc(C)cc(OCC(=O)NC(Cc3ccc(Cl)cc3)C(=O)O)c12 (stereo unspecified) | -5.5 | 6.9 | nt | 12.2 | 11.1 | 63.0* | 105.0* | 68.1*
O=C(Nc1ccc2oc(-c3cccnc3)nc2c1)c1cccnc1 | -28.3 | -2.1 | 2.7 | 7.8 | -1.7 | 5.8 | nt | nt
CN(C)c1ccc(C(=S)Nc2ccccc2)cc1 | 21.9 | 23.7 | 8.0 | -8.3 | 9.4 | 0.8 | nt | nt
Cc1cc(C(=O)NCc2ccccc2)c(=O)[nH]c1C | -42.6 | 3.9 | 9.2 | -2.6 | 4.1 | 55.8* | 102.8* | 74.1*
CSc1nc(NCc2ccccc2)c2c3c(sc2n1)CN(C)CC3 | -15.3 | 5.5 | -1.9 | -6.8 | 1.6 | 72.3* | 140.4* | 84.3*
CCCc1cc(=O)oc2cc(C)cc(OCC(=O)Nc3ccc(S(N)(=O)=O)cc3)c12 | -1.8 | 7.1 | 0.6 | 0.4 | -2.1 | 19.2 | nt | nt
CCOc1ccccc1-c1nc2c(C(C)(C)C)nn(C)c2c(=O)[nH]1 | nt | nt | -3.2 | nt | nt | nt | nt | nt
O=c1cc(CSc2nc3ccccc3c(=O)[nH]2)c2ccc(O)cc2o1 | -21.1 | 21.0 | 8.4 | 6.5 | -1.5 | 28.3* | 101.7* | 74.9*
Cc1nc(Nc2ccccc2)sc1-c1ccccc1 | -73.2 | 10.2 | 1.5 | 2.6 | -2.1 | -0.1 | nt | nt
Cc1ccccc1N(C(=O)c1snc(C(N)=O)c1N)C(C(=O)NC1CCCCC1)c1ccc(O)cc1 (stereo unspecified) | 52.1 | 8.2 | -6.4 | 6.5 | 7.3 | 34.9* | 6.3 | -0.3
COc1cccc(/C=C/c2nc(S(=O)(=O)c3ccccc3)c(N3CCC(C(N)=O)CC3)o2)c1 | nt | 31.0* | nt | 13.4 | -2.1 | 38.1* | 21.9 | 7.6 | GDH-TPI dose=1.34*
O=C(NCc1cccnc1)c1ccc2c(c1)N(Cc1ccccc1)CCS2 | -3.0 | 3.4 | 14.4 | 38.0 | 2.4 | 75.5* | 162.9* | 124.5*
O=c1[nH]c(/C=C/c2ccccc2Cl)nc2ccccc12 | -72.0 | 11.5 | 1.7 | 0.1 | -4.5 | 4.8 | nt | nt
C[C@]12c3[nH]c4cc(-c5ccco5)ccc4c3CCN1C(=O)[C@@H](CC(=O)NCCCn1ccnc1)C[C@@H]2C(=O)N1CCOCC1 | -20.4 | 10.4 | nt | 15.6 | nt | 28.5* | -5.7 | -4.8
SMILES | PrP 5UTR inh | GDH-TPI counter-1 | Mtb hypoxia rep | Y pestis TopoI | PrPC surface inh | Mtb FBA inh | Mtb FBA inh conf | GDH-TPI counter-2 | others
Cc1cccc(NC(=S)N(CCCN(C)C)Cc2cc3cc4c(cc3[nH]c2=O)OCO4)c1 | -18.1 | 16.4 | 10.1 | 7.3 | -2.9 | 27.4* | 7.6 | -4.0
O=C(NCc1ccccn1)C(=O)NN=Cc1ccc2c(c1)OCO2 | nt | nt | 5.8 | nt | nt | nt | nt | nt
Cc1[nH]n(-c2ccc(Cl)cc2)c(=O)c1C=Nc1nnc(-c2ccccc2)s1 | nt | nt | 16.5 | nt | nt | nt | nt | nt
Cn1nnc2c(NCc3ccco3)nccc21 | -7.3 | -3.4 | 6.6 | -3.9 | -2.4 | 63.5* | 52.8* | 43.0*
Cn1c2ccccc2c2c(C(=O)N3CCC4(CC3)OCCO4)cn(C3CCCC3)c(=O)c21 | -2.0 | 8.3 | 0.6 | 22.7 | -7.9 | 27.9* | 58.0* | 46.9*
O=C(NCc1ccc(Cl)cc1)c1cnn2ccccc12 | -71.5 | 5.6 | 7.4 | -6.0 | -2.0 | 38.1* | 2.1 | -4.1
O=C(CCC(=O)NN=Cc1ccco1)NN=Cc1ccco1 | nt | nt | 18.9 | nt | nt | nt | nt | nt
CS(=O)(=O)c1ccc2nc(NC(=O)c3cccc(NS(=O)(=O)c4ccc(F)c(F)c4)c3)sc2c1 | -0.1 | 9.8 | -4.2 | -8.0 | 8.1 | 29.0* | 150.6* | 138.8*
COc1ccc(C=NNC(=O)c2ccc(C)nc2)cc1O | nt | nt | -1.7 | nt | nt | nt | nt | nt
CC1=CC2=NC(=O)CC(C)(C(=O)N(CC(=O)NC(C)C)C3CCCC3)N2C=C1 (stereo unspecified) | nt | nt | 4.4 | nt | nt | nt | nt | nt
O=C(NCc1ccc(Cl)cc1)c1ccc2ccccc2n1 | -26.1 | -2.2 | 15.2 | 21.7 | 15.1 | 64.7* | 137.5* | 117.5*
O=C(c1ccc(Cl)c(S(=O)(=O)N2CCCCCC2)c1)N1CCCC(C(F)(F)F)C1 (stereo unspecified) | 7.0 | 0.7 | -1.4 | -1.9 | 5.2 | 44.6* | 64.6* | 46.1*
O=C(Nc1ccc2oc(-c3cccnc3)nc2c1)c1ccc(Br)o1 | 1.5 | 17.2 | nt | -6.9 | 10.2 | 14.5 | nt | nt
CC1=CC2=NC(=O)CC(C)(C(=O)N(CC(=O)NC3CCCC3)Cc3ccccc3)N2C=C1 (stereo unspecified) | 0.8 | 8.0 | 10.4 | -5.9 | -0.9 | 69.1* | 9.4 | 4.1
CCOC(=O)c1ccc(N/C=C2\CCCCC2=O)cc1 | -89.0 | 24.4 | 3.3 | 3.3 | 9.9 | 0.1 | nt | nt
O=c1c2ccccc2[nH]c(=S)n1CCCN1CCOCC1 | -27.1 | 5.8 | nt | 3.8 | 3.0 | 1.9 | nt | nt
COc1ccc(OC)c(C=NN=C(N)c2nonc2N)c1 | nt | nt | 0.8 | nt | nt | nt | nt | nt
COc1cc2c3cc1Oc1cc(ccc1O)CC1c4c(cc(OC)c(O)c4Oc4ccc(cc4)CC3N(C)CC2)CCN1C (stereo unspecified) | nt | nt | -2.9 | nt | nt | nt | nt | nt
